Screens (PubChem)
Hits are enriched below; roughly 0.97% of the tested compounds scored in any of these assays.
Six1-Eya2 inh – qHTS Assay for Inhibitors of the Six1/Eya2 Interaction; Homeobox protein SIX1 (Homo sapiens) + Protein phosphatase EYA2 (Homo sapiens), …; AlphaScreen GST-Six1/His-Eya2 binding, biochemical; stronger effect = lower value; actives 0.56% (n = 360,000); activity change, % (test concentration not listed)
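AlphaScreen with GST-Six1 and His-Eya2 (5X mix: 250 nM and 500 nM), glutathione donor and nickel acceptor beads; buffer 50 mM Tris pH 8.0, 300 mM NaCl, 1 mM TCEP; 1 h at 37 C in the dark.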
PI4K2A block – qHTS for small molecular inhibitors of PI4K2A; activity change, negative = inhibition, % at 76.9 µM; Phosphatidylinositol 4-kinase type 2-alpha (Homo sapiens), Q9BTU6; actives 0.13% (n = 420,000); purified PI4K2A, ADP-Glo luminescence, 1 h; stronger effect = lower value; in the data active = activity change below about -50%; inconclusive = mostly about -30% to -49%;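 also: -100% = wells without enzyme as full effect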
Target sequence (Q9BTU6 whole entry, looked up): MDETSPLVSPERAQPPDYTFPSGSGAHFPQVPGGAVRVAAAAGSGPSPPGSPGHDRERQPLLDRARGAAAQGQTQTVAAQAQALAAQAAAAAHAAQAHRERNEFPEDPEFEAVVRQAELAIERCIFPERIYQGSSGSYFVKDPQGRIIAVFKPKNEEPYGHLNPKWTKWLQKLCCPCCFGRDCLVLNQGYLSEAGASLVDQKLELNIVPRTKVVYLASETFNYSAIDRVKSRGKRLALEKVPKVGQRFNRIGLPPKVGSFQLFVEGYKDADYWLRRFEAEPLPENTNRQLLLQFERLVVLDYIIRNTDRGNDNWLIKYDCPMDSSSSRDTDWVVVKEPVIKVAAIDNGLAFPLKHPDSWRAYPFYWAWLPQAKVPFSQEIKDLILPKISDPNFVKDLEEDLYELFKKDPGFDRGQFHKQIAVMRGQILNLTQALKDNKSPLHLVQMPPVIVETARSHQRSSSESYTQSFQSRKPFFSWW
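Compounds are screened against recombinant PI4K2A using PI as substrate and ATP, the latter dispensed at 300 microM. Reactions run one hour at ambient temperature before ADP-Glo detection; full inhibition defined by wells lacking enzyme.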
CtBP-E1A inh – qHTS Assay for Inhibitors of the CtBP/E1A Interaction | CtBP / adenovirus E1A interaction (AlphaScreen) | AlphaScreen GST-E1A/His-CtBP binding, 1536-well; stronger effect = lower value | activity change, % (concentration not given with the values) | actives 0.49% (n = 340,000) | AID 651724, 2012
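GST-E1A and His-tagged CtBP (125 nM each as 5X stock) were preincubated with pin-transferred compound for 2 h at 37 °C in the dark, then glutathione donor and nickel acceptor beads were added for 1 h before AlphaScreen reading.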
CCT modulator – High-Throughput Screening for Modulators of Cytosolic Chaperonin Activity | purified chaperonin ATPase assay, HTRF ADP detection, 30 min | activity change, % (test concentration not listed), hits read low | actives 0.3% (n = 360,000); in the data active = activity change below about -30%
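Nucleotide hydrolysis assay: TRiC at 20–40 nM final (set by batch activity) with 10 uM ATP, 30 min at 37 °C, in presence of 76 uM compound. Detection by competitive ADP HTRF, 30 min ambient.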
Eya2 phos inh – qHTS Assay for Inhibitors of the Phosphatase Activity of Eya2 | actives 0.006% (n = 330,000) | Potency, µM (doses to about 76.9 µM), without a hit: top-dose activity, negative = inhibition, usual class: inhibitors | recombinant Eya2, OMFP fluorescence dephosphorylation (OMFP is methylfluorescein phosphate); also: potency is read from the fitted curve at half-maximal effect
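Eya2 protein (added as 0.2 uM solution) was preincubated with compound for 10 min at ambient temperature in 50 mM HEPES pH 7.5, 50 mM NaCl, 5 uM MgCl2, 0.05% BSA, 1 mM DTT. OMFP (added at 50 uM) then reacted 10 min; fluorescence read at 485/525 nm.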
Starred values were filed as active, the others as inactive; ? = inconclusive; nt = no result given. Rule as the data show it, unless noted: active = activity change below about -65%; inconclusive = mostly about -30% to -63%; inactive = weaker than that. Unless noted, % is scaled to controls: 0 for no effect and ±100 for the full control effect.

SMILES | Six1-Eya2 inh | PI4K2A block | CtBP-E1A inh | CCT modulator | Eya2 phos inh
COc1cccc(NC(=O)n2ccc3ccc(-c4ccc5ccn(C(=O)Nc6cccc(OC)c6)c5c4)cc32)c1 | nt | -1 | nt | nt | nt
CCOCCCNC(=O)c1cn(CC)c2ccc(S(=O)(=O)N3CCC(C)CC3)cc2c1=O | 0 | 2 | 6 | -3 | -5%
COCc1cc(C)nc(OCC(=O)N/N=C/c2ccc(O)cc2O)c1C#N | -84* | 1 | -88* | -2 | 1%
CCOC(=O)c1cccc(NC(=O)CCCn2c(C)c3cnn(-c4ccccc4)c(=O)c3c2C)c1 | nt | 0 | nt | nt | nt
COc1ccc(-c2nn3c(-c4ccco4)nnc3s2)cc1OC | -78* | 11 | -86* | -2 | -12%
CCOc1cc(/C=C(\C#N)c2[nH]nc(N)c2C#N)ccc1O | -67* | -3 | -81* | -1 | -3%
O=C(COC(=O)/C=C/c1ccc(Cl)cc1Cl)Nc1cccc(S(=O)(=O)NC2=NCCC2)c1 | -18 | -4 | -17 | 1 | nt
Cc1ccc(NC(=O)CN2C(=O)NC(C)(c3ccccc3)C2=O)c(C)c1 (configuration not stated) | -2 | -2 | -8 | -60* | 0%
CC1(C)Cc2c(c(-c3ccco3)nc3sc4c(NCCN5CCOCC5)ncnc4c23)CO1 | 0 | -3 | -2 | -1 | 3%
CCC(=O)N1CCc2cc(Br)cc(S(=O)(=O)CCC(=O)NCc3ccc(C)cc3)c21 | nt | -6 | nt | nt | nt
CCOC(=O)C(=O)Nc1ccc(Oc2ccccc2)cc1 | -1 | -14 | 13 | 1 | 1%
COC(=O)c1ccc(C)c(NC(=O)c2nn(C)c(=O)c3ccccc23)c1 | 0 | 1 | 2 | -1 | 4%
Cc1ccc(C(=O)C2=C(O)C(=O)N(c3ncccn3)C2c2ccccc2F)o1 (configuration not stated) | -5 | 1 | nt | -66* | -7%
Oc1ccc(CNc2ccc(F)cc2)c2cccnc12 | -90* | -4 | -90* | 0 | 17%
N#Cc1ccc(OCC(=O)OCC(=O)c2ccccc2)cc1 | 1 | 0 | ? | -33* | 0%
COc1ccc(C(NC(C)=O)c2cc(Cl)c3cccnc3c2O)cc1 (configuration not stated) | -83* | 0 | -93* | 1 | 6%
NS(=O)(=O)c1cc2c(cc1Cl)CN(C1CCCCC1)C2=O | nt | 1 | nt | nt | nt
O=C(COC(=O)c1cccc([N+](=O)[O-])c1)Nc1ccc(Cl)cn1 | 3 | 1 | -1 | -42* | -9%
CCCCNC(=O)NCC1CCN(Cc2ccc(OC)cc2)CC1 | nt | -3 | nt | nt | nt
CCOC(CCn1c(SCC(=O)NC2CCCC2)nc2ccccc2c1=O)OCC | 0 | 2 | 4 | -1 | -18%
O=C(N/N=C/c1ccccc1O)C(=O)Nc1ccccn1 | -88* | 1 | nt | 0 | 4%
CCOC(=O)C(=O)Nc1ccc(F)cc1 | 6 | -5 | 8 | -84* | -2%
O=C1C(=Cc2cn(-c3ccccc3)nc2-c2ccc(OCc3ccccc3)cc2)SC(=S)N1CCS(=O)(=O)O | -74* | -6 | -19 | -1 | nt
CC1CC1C(=O)Nc1nc(-c2ccccn2)cs1 (configuration not stated) | -82* | -4 | -70* | 1 | 1%
Oc1ccc(COc2cccc3ccccc23)c2cccnc12 | nt | nt | nt | nt | 0%
SMILES | Six1-Eya2 inh | PI4K2A block | CtBP-E1A inh | CCT modulator | Eya2 phos inh
CSc1ccc(CCNC(=O)CCc2c(C)nc3ncnn3c2C)cc1 | nt | 2 | nt | nt | nt
CC1CCC(NC(=O)COc2ccc(C(=O)c3ccccc3)cc2)CC1 (configuration not stated) | 10 | 3 | -21 | -45* | 1%
COC(=O)c1cc(S(=O)(=O)N2CCOCC2)c(Cl)cc1N1CCOCC1 | -1 | 3 | 8 | -2 | 6%
COc1ccc(C(CCN2CCN(c3ccccc3)CC2)c2c(O)cc(OC)cc2OC)cc1 (configuration not stated) | ? | 2 | -29 | 1 | 7%
COc1ccc(N(Cc2nnc3n2CCCCC3)C(=O)Nc2cccc(C)c2)cc1Cl | nt | 0 | nt | nt | nt
Cc1ccc(NC(=O)CCNS(=O)(=O)c2ccc3c(c2)CCN3C(=O)C2CC2)c(Cl)c1 | nt | -1 | nt | nt | nt
CCOC(=O)c1c(C)[nH]c(C)c1C(=O)COc1ncnc2cc([N+](=O)[O-])ccc12 | -76* | -4 | -70* | -1 | -7%
COc1cc(/C=C2/SC(N)=NC2=O)ccc1Oc1ccc([N+](=O)[O-])cc1[N+](=O)[O-] | -2 | 0 | -8 | -1 | -7%
O=C(O)C(=O)Nc1cccc(-c2nn[nH]n2)c1 | nt | -5 | nt | nt | nt
